Test results reported in PubChem BioAssay (NCI).
This is part of a sample that, as a whole, favours compounds with a hit. Of some 83,000 tested, about 20% had one in any assay.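 Single-concentration screen, 48 h exposure, 96-well plates. Endpoint: percent growth. Below 10 = active.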 The source made the active and inactive calls.

How the values were obtained:
Assay in all cases: NCI-60 one-dose screen, 48 h (100 = growth as untreated, 0 = no growth, -100 = all killed)
Conditions in all cases: 10 µM unless noted
NCI-H23 lung = tested on: NCI-H23 lung
NCI-H226 lung = tested on: NCI-H226 lung
NCI-H322M lung = tested on: NCI-H322M lung
HOP-62 NSCLC = tested on: HOP-62 NSCLC
NCI-H460 lung = tested on: NCI-H460 lung
HOP-92 NSCLC = tested on: HOP-92 NSCLC
NCI-H522 lung = tested on: NCI-H522 lung
A549/ATCC NSCLC = tested on: A549/ATCC NSCLC
786-0 renal = tested on: 786-0 renal
COLO 205 colon = tested on: COLO 205 colon

Measured: growth

O=C(O)c1ccc(-n2c(=O)n(-c3cccc(C(F)(F)F)c3)c(=O)c3cc(-c4ccc(F)cc4F)ccc32)cc1
active: NCI-H23 lung -4.43% | NCI-H322M lung 8.23% | HOP-62 NSCLC 6.54% | NCI-H460 lung 5.81% | HOP-92 NSCLC -28.5% | NCI-H522 lung -7.88%
inactive: NCI-H226 lung 10.4% | A549/ATCC NSCLC 10% | 786-0 renal 22.3%

Cc1ccc(CSC2=C(Cl)CN(c3ccc(Cl)cc3)C2=O)cc1
inactive: NCI-H23 lung 105% | NCI-H226 lung 98.4% | NCI-H322M lung 104% | HOP-62 NSCLC 103% | NCI-H460 lung 103% | HOP-92 NSCLC 95.2% | A549/ATCC NSCLC 104% | 786-0 renal 105% | COLO 205 colon 129%
active: NCI-H522 lung -4.44%

CC(C)C(/C=C/c1[nH]ncc1-c1cc(Cl)ccc1O)N1CCOCC1 (stereo not given)
inactive: NCI-H23 lung 96.7% | NCI-H226 lung 85.2% | NCI-H322M lung 88.7% | HOP-62 NSCLC 92.3% | NCI-H460 lung 105% | HOP-92 NSCLC 88.4% | NCI-H522 lung 95.8% | A549/ATCC NSCLC 96.7% | 786-0 renal 101%

CC(=O)N(O)CCCCCNC(=O)CCC(=O)N(O)CCCCCNC(=O)CCC(=O)N(O)CCCCCN(CCCCCCCCCC[P+](c1ccccc1)(c1ccccc1)c1ccccc1)CCCCCCCCCC[P+](c1ccccc1)(c1ccccc1)c1ccccc1
inactive: 786-0 renal 21.5%
active: NCI-H23 lung -16.5% | NCI-H226 lung -6.05% | NCI-H322M lung -28.9% | HOP-62 NSCLC 7.35% | NCI-H460 lung -12.4% | HOP-92 NSCLC -18.4% | NCI-H522 lung -18.8% | A549/ATCC NSCLC 9%

COc1ccc(/C(=N\N=C(N)N)c2ccc(Cl)cc2)cc1OC
inactive: NCI-H23 lung 87.2% | NCI-H226 lung 88.6% | NCI-H322M lung 79.6% | HOP-62 NSCLC 69.1% | NCI-H460 lung 78% | NCI-H522 lung 74.3% | A549/ATCC NSCLC 76.1% | 786-0 renal 59.2%
active: HOP-92 NSCLC -0.241%

Brc1cc(-c2cc(-c3ccc4c(c3)OCCO4)[nH]n2)cs1
inactive: NCI-H23 lung 52.2% | NCI-H226 lung 74% | NCI-H322M lung 70.8% | HOP-62 NSCLC 61% | NCI-H460 lung 24.1% | HOP-92 NSCLC 65.2% | NCI-H522 lung 29.6% | A549/ATCC NSCLC 42.8% | 786-0 renal 79.2%

O=C(/C=C/Nc1ccc(S(=O)(=O)Nc2ncccn2)cc1)c1ccc(N=Cc2c(O)[nH]c3ccccc23)cc1
inactive: NCI-H23 lung 96.5% | NCI-H226 lung 107% | NCI-H322M lung 114% | HOP-62 NSCLC 108% | NCI-H460 lung 105% | HOP-92 NSCLC 93.6% | NCI-H522 lung 98.7% | A549/ATCC NSCLC 102% | 786-0 renal 96.2%

Cc1ccc2c(n1)C(=O)C(Cl)=C(Nc1ccccc1C(=O)OC(C)(C)C)C2=O
active: HOP-92 NSCLC -72% | NCI-H522 lung -33.8% | 786-0 renal -79.2%
inactive: NCI-H23 lung 10.6% | NCI-H226 lung 74.9% | NCI-H322M lung 98.7% | HOP-62 NSCLC 95.3% | NCI-H460 lung 86.2% | A549/ATCC NSCLC 102%

COc1ccc2sc(NC(=O)CCCCCCNC(=O)C(O)(O)C(F)(F)F)nc2c1
inactive: NCI-H226 lung 24.6% | 786-0 renal 13.1%
active: NCI-H23 lung 1.72% | NCI-H322M lung 4.96% | HOP-62 NSCLC -3.09% | NCI-H460 lung 7.12% | HOP-92 NSCLC -12.7% | NCI-H522 lung -42.7% | A549/ATCC NSCLC 2.41%

Cc1[nH]c(C(=O)Nc2ccccc2OCc2cccc(C(=O)NC3CCNC3)c2)c(Cl)c1Cl (stereo not given)
active: NCI-H23 lung 8.19% | HOP-62 NSCLC 6.22% | NCI-H460 lung -62.9% | NCI-H522 lung -0.407% | A549/ATCC NSCLC -51.2% | 786-0 renal -69.2%
inactive: NCI-H226 lung 87.2% | NCI-H322M lung 70.2% | HOP-92 NSCLC 70.2%

CN1c2ccccc2Sc2cc(/C=N/Nc3ccnc4cc(Cl)ccc34)ccc21
inactive: NCI-H23 lung 91.6% | NCI-H226 lung 90.5% | NCI-H322M lung 107% | HOP-62 NSCLC 96.6% | NCI-H460 lung 104% | HOP-92 NSCLC 82.1% | NCI-H522 lung 99.2% | A549/ATCC NSCLC 83.3% | 786-0 renal 89.3%

CCC1=Cc2c(OC)cccc2OC12C=Cc1c(OC)cccc1O2 (stereo not given)
active: NCI-H460 lung 7.72%
inactive: NCI-H23 lung 39.7% | NCI-H226 lung 58.3% | NCI-H322M lung 43.9% | HOP-62 NSCLC 43.2% | HOP-92 NSCLC 44% | NCI-H522 lung 14.4% | A549/ATCC NSCLC 25.3% | 786-0 renal 50.1% | COLO 205 colon 17.2%

CN1CCN(c2ccc(C(=O)/C=C/c3cc(F)cc(C(F)(F)F)c3)cc2)CC1
inactive: NCI-H23 lung 72% | NCI-H226 lung 61.8% | NCI-H322M lung 78.9% | HOP-62 NSCLC 93.1% | NCI-H460 lung 80.2% | HOP-92 NSCLC 40.6% | NCI-H522 lung 83.4% | A549/ATCC NSCLC 66.2% | 786-0 renal 89.7% | COLO 205 colon 100%

Cc1ccc(-c2cc3nc(C(Cl)Cl)nc(-c4ccc(S(=O)(=O)N(C)C)cc4)n3n2)cc1
inactive: NCI-H23 lung 90.9% | NCI-H226 lung 87.7% | NCI-H322M lung 107% | HOP-62 NSCLC 77.9% | NCI-H460 lung 93.5% | HOP-92 NSCLC 128% | NCI-H522 lung 89.7% | A549/ATCC NSCLC 88.4% | 786-0 renal 97.9% | COLO 205 colon 98.1%

CC(Nc1c(C#N)cnc2ccc(-c3cncc(O)c3)cc12)c1ccccc1 (stereo not given)
inactive: A549/ATCC NSCLC 15.9% | COLO 205 colon 57.6%
active: NCI-H23 lung 1.12% | NCI-H226 lung 2.59% | NCI-H322M lung -36.8% | HOP-62 NSCLC 5.27% | NCI-H460 lung 0.377% | HOP-92 NSCLC -3.64% | NCI-H522 lung -43.4% | 786-0 renal -1.52%

CN1CCC[C@]2(C)[C@H]3CC[C@@H]4[C@@H]5[C@H]6OC[C@@]5(CCC6(C)C)CC[C@@]4(C)[C@]3(C)CC[C@H]2C1(C)C
inactive: NCI-H23 lung 91% | NCI-H226 lung 93.2% | NCI-H322M lung 87.8% | HOP-62 NSCLC 94.2% | HOP-92 NSCLC 50.6% | NCI-H522 lung 96.3% | A549/ATCC NSCLC 71.7% | 786-0 renal 84.4%
active: NCI-H460 lung 1.69% | COLO 205 colon -8.01%

COc1ccc(Cn2cc(C#N)c(N)c2C(C)=O)cc1
inactive: NCI-H23 lung 101% | NCI-H226 lung 101% | NCI-H322M lung 98.8% | HOP-62 NSCLC 104% | NCI-H460 lung 104% | HOP-92 NSCLC 87.5% | NCI-H522 lung 102% | A549/ATCC NSCLC 110% | 786-0 renal 111% | COLO 205 colon 111%

N#Cc1cnc2ccc(-c3cnc4n[nH]nc4c3)cc2c1N1CCc2cc(F)c(Cl)cc21
inactive: NCI-H23 lung 14.4% | NCI-H226 lung 11.7% | NCI-H322M lung 11.1% | HOP-62 NSCLC 11.8% | NCI-H460 lung 17.5% | A549/ATCC NSCLC 11.2% | 786-0 renal 16.7% | COLO 205 colon 37.8%
active: HOP-92 NSCLC 4.22% | NCI-H522 lung -10.1%

C#CCN(C)CCCOc1ccc(NCc2ccc(C(=O)NO)cc2)cc1Cl
inactive: NCI-H23 lung 21.3% | NCI-H226 lung 46.6% | NCI-H322M lung 31.8% | HOP-62 NSCLC 24.8% | NCI-H460 lung 24.8% | NCI-H522 lung 13.7% | A549/ATCC NSCLC 20% | 786-0 renal 38.9%
active: HOP-92 NSCLC -5.78% | COLO 205 colon 3.71%

O=c1c2cc(-c3ccc(F)cc3F)ccc2n(Nc2ccccc2)c(=O)n1-c1cccc(C(F)(F)F)c1
active: NCI-H23 lung 2.36% | NCI-H322M lung 7.15% | NCI-H460 lung 9.35% | HOP-92 NSCLC -33.3% | NCI-H522 lung -5.32%
inactive: NCI-H226 lung 14.7% | HOP-62 NSCLC 10.9% | A549/ATCC NSCLC 10.5% | 786-0 renal 48.2% | COLO 205 colon 74.1%

CN1CCN(c2ccc(Nc3nc(NCCCNS(=O)(=O)c4ccc(F)cc4)c4sccc4n3)cc2)CC1
inactive: NCI-H23 lung 87% | NCI-H226 lung 99.4% | NCI-H322M lung 87.6% | HOP-62 NSCLC 91.5% | NCI-H460 lung 72% | HOP-92 NSCLC 37.8% | NCI-H522 lung 71% | A549/ATCC NSCLC 77.9% | COLO 205 colon 50.5%
active: 786-0 renal 3.97%

O=C(CSc1nnc(-c2ccc(Cl)cc2)n1-c1ccccc1)Nc1ccccc1Cl
inactive: NCI-H23 lung 48.5% | NCI-H226 lung 48.7% | NCI-H322M lung 66.2% | HOP-62 NSCLC 115% | NCI-H460 lung 54.5% | HOP-92 NSCLC 101% | NCI-H522 lung 76.2% | A549/ATCC NSCLC 30.4% | 786-0 renal 42.1% | COLO 205 colon 88.7%

O=C(/C=C/c1ccccc1)c1cccc(O)c1
inactive: NCI-H23 lung 104% | NCI-H226 lung 93.4% | NCI-H322M lung 93.4% | HOP-62 NSCLC 105% | NCI-H460 lung 101% | HOP-92 NSCLC 96.1% | NCI-H522 lung 95.1% | A549/ATCC NSCLC 92.7% | 786-0 renal 94.6% | COLO 205 colon 110%

COc1cc(C(C)=C(c2ccc(OCCN(C)C)cc2)c2ccc(OCCN(C)C)cc2)ccc1F
inactive: NCI-H23 lung 96.5% | NCI-H226 lung 92.9% | NCI-H322M lung 96.6% | HOP-62 NSCLC 97.2% | NCI-H460 lung 106% | HOP-92 NSCLC 73.4% | NCI-H522 lung 99.7% | A549/ATCC NSCLC 113% | 786-0 renal 94.3% | COLO 205 colon 104%

O=C(/C=C/c1cccc(C(F)(F)F)c1)Nc1cccc(C(F)(F)F)c1
inactive: NCI-H23 lung 33.1% | NCI-H226 lung 64.2% | NCI-H322M lung 79.9% | HOP-62 NSCLC 58.4% | NCI-H460 lung 13.9% | NCI-H522 lung 33.8% | A549/ATCC NSCLC 39% | 786-0 renal 76.4% | COLO 205 colon 38.4%
active: HOP-92 NSCLC 7.77%

O=C1[C@@H]2Cc3c([nH]c4ccccc34)[C@@H](c3ccc(Cl)cc3)N2C(=O)CN1C1CCN(Cc2ccccc2)CC1
inactive: NCI-H23 lung 72.4% | NCI-H226 lung 72.5% | NCI-H322M lung 87.2% | HOP-62 NSCLC 61% | NCI-H460 lung 20% | HOP-92 NSCLC 11.3% | NCI-H522 lung 20.7% | A549/ATCC NSCLC 38.6% | 786-0 renal 67% | COLO 205 colon 46.4%
